Among all 4,100 compounds or so, about 1,600 (39%) were called active. About 25% were inconclusive and are not listed. This is one part of the list. A number with no mark means an inactive call. The call rests on the fitted dose curve; in most records, active means well fitted inhibition curve with a large enough effect; inconclusive means small, poorly fitted or top-dose-only effect; inactive means no such curve, though single readings can be large or run the other way.
On the % scale 0 is the no-effect control and ±100 the full control effect; potency means the concentration at half of the fitted maximal effect.

The nature of this assay: qHTS Validation assay for Inhibitors of Plasmodium falciparum Dd2 growth in vitro. Further: nearly all actives have a fitted effect of over 70% in size. Conditions: P. falciparum Dd2 in RBCs, SYBR Green growth, 72 h; series mostly up to 28.7 µM; activity change, negative = inhibition: at the top concentration. In a few lines: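 P. falciparum Dd2-infected red blood cells (2.5% hematocrit, 0.3% parasitemia) grown 72 h at 37 °C under 5% O2 with compounds in a titration, 29 uM to 0.5 nM final. Growth read as SYBR Green-1 fluorescence after ~16 h lysis; artesunate 300 nM as positive control.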
Background: qHTS replaces the single test concentration by a dilution series.
As to `CCN(CC)CCC(c1ccc2c(c1)OCO2)c1c(O)cc(OC)cc1OC` (stereo unspecified), the Potency is 4.22 µM (active).
Regarding `Cc1ccsc1C(=O)N1CC(Oc2ccc(-c3nc(-c4ccccc4)no3)cc2)C1`, the “activity change, negative = inhibition” value was 4.37%.
With `COCCCNC(=O)c1ccc2c(c1)CC(=O)N2Cc1ccccc1`, the “activity change, negative = inhibition” value is 1.11%.
`O=C(c1ccccc1OCC1CCCN(Cc2ccncc2F)C1)N1CCCCC1` (stereo unspecified): the Potency was 10.6 µM (active).
`CCOC(=O)c1c(C)[nH]c(C(=O)OCc2c(C)noc2C)c1C`: the “activity change, negative = inhibition” value was 13.1%.
On the same count and under the same terms, with `Cc1nc2cc(N3CCCC(C(=O)NCCN4CCCCCC4)C3)cnc2nc1C` (stereo unspecified) the figure was -6.29%.
With `Cc1cc(C)n(-c2nc3cc(Cl)ccc3nc2N2CCN(c3ccccc3F)CC2)n1`, the “activity change, negative = inhibition” value is 28.4%.
Consider `COc1ccc(/C=C/C(=O)Nc2ccc3nc4c(c(Nc5ccccc5OC)c3c2)CCCC4)cc1`, for which the Potency is 3.35 µM (active).
Turning to `Cc1ccc(Nc2nnc(SCC(=O)c3ccc(O)cc3O)s2)cc1`, the “activity change, negative = inhibition” value was -5.84%.
Same read-out and setting: with `COc1ccc(Br)cc1C1C(C(=O)Nc2ccc(C)cc2C)=C(C)Nc2ncnn21` (stereo unspecified) the figure was 66.2%.
With `CCCCN(C)CCNC(=O)c1cc2c(-c3cccc(OC)c3)nn(C)c2s1`, the Potency was 6.68 µM (active).
On the same count and under the same terms, the same measure for `CCCCc1c(C)c(C#N)c2nc3ccccc3n2c1Nc1c(C)n(C)n(-c2ccccc2)c1=O`: 2.66 µM (active); for `Cc1sc(NC(=O)c2ccco2)c(C(c2cccnc2)N2CCC(C)CC2)c1C` (stereo unspecified): 5.31 µM (active).
For `COc1ccc(-c2ccc3ncc(Nc4ccnc(N5CCOCC5)c4)n3n2)cn1`, the Potency is 4.85 µM (active).
In the case of `CC1CCN(C(=O)c2cc3c(s2)CCC(C(=O)NCCCN2CCOCC2)C3)CC1` (stereo unspecified), the “activity change, negative = inhibition” value is -2.69%.
Regarding `Cc1ccc(S(=O)(=O)N2CCN(C(=S)NCc3ccc4c(c3)OCO4)CC2)cc1`, the Potency is 2.37 µM (active).
On to `COCCCn1c(=N)c(C(=O)NCC2CCCO2)cc2c(=O)n3cc(C)ccc3nc21` (stereo unspecified), for which the “activity change, negative = inhibition” value was 20.7%.
On to `Cc1ccc(C)c(N2CCN(CCCNC(=O)c3cnn(-c4cccc(Cl)c4)c3C3CCN(C(=O)OC(C)(C)C)CC3)CC2)c1`, for which the Potency is 8.41 µM (active).
In the case of `CC(NCc1ccccc1)c1ccccc1O` (stereo unspecified), the Potency was 5.31 µM (active).
For `CCc1noc(-c2cn(C3CCN(C(=O)c4ccc(F)c(F)c4)CC3)nn2)n1`, the “activity change, negative = inhibition” value is 38.9%.
Take `CC(C)C(=O)N1Cc2ccccc2CC2(CCCN(CC3CCCCC3)C2)C1` (stereo unspecified): the Potency is 0.0531 µM (active).
Turning to `CCCS(=O)(=O)c1nc(S(=O)(=O)c2ccc(C)cc2)c(NCCCOC(C)C)s1`, the Potency was 2.11 µM (active).
The same measure, in the same setting: the same measure for `COc1cccc(-c2cc(C(=O)Nc3cc(Cl)ccc3O)on2)c1`: 4.73 µM (active).
As for `COc1ccc(-c2ccc3nnc(CNC(=O)Cc4cccc(F)c4)n3n2)cc1`, the “activity change, negative = inhibition” value is 38.7%.
For `CC1=C[C@@H](CN2CCN(c3ncccn3)CC2)[C@H](C(C)C)C[C@H]1Cc1nnc(COc2ccc(F)cc2)o1`, the Potency is 0.75 µM (active).
The same measure, in the same setting: the same measure for `O=C1C(Nc2ccccc2)=C/C(=N/S(=O)(=O)c2cccs2)c2ccccc21`: 0.335 µM (active); for `CCc1ccc(C2=CC(c3cccc(C)c3)n3c(nc4ccccc43)N2)cc1` (stereo unspecified): 15 µM (active).
For `O=c1[nH]c(N2CCOCC2)nc2c1CCN(Cc1ccc(Cl)cc1F)CC2`, the Potency is 3.35 µM (active).
On the same count and under the same terms, the same measure for `Cc1cc(Nc2ccc(Cl)cc2)nc(NCc2ccccc2)n1`: 0.422 µM (active); for `CC1CCN(c2nc3c(S(=O)(=O)c4ccccc4)nnn3c3ccc(Cl)cc23)CC1`: 2.66 µM (active).
For `COc1ccc(C(=O)N[C@@H]2CCC[C@@H]2C(=O)NCCCN(C)C)cn1`, the “activity change, negative = inhibition” value was 21.5%.
Take `CC(C)c1cc(C(=O)NC2CCN(c3ncccc3C#N)CC2)n(C)n1`: the “activity change, negative = inhibition” value was 5.19%.
On to `CN1N=C2c3ccccc3CCC2C1c1ccc(F)cc1` (stereo unspecified), for which the Potency is 5.96 µM (active).
On the same count and under the same terms, the same measure for `O=C1CC(c2ccccc2)N(C(=O)CNC(=O)c2ccc3[nH]ccc3c2)CCCCCN1` (stereo unspecified): 15 µM (active).
Regarding `O=C1NC2(CN(Cc3ccc(F)cc3)C2)Oc2ccccc21`, the “activity change, negative = inhibition” value is -14.2% [at 43.1 µM].
Take `COc1cccc(C(=O)Nc2cccc(-c3cn4c(C)csc4n3)c2)c1OC`: the “activity change, negative = inhibition” value is 9.23%.
For the compound `Cc1cccc(NC(=O)Cn2c(C)c(C#N)c3ccccc32)c1C`, the Potency is 5.96 µM (active).
For the compound `CC(C)NC(=O)N1CCN(S(=O)(=O)c2ccccc2)[C@@H](C(=O)N[C@H](Cc2c[nH]c3ccccc23)C(N)=O)C1`, the “activity change, negative = inhibition” value is 15.9%.
For `COc1cccc(-c2ccc3c(n2)CNC(=O)CO3)c1`, the “activity change, negative = inhibition” value is -22.2% [at 57.5 µM].
Take `COc1ccc(CCn2c(=N)c(C(=O)NCCN3CCOCC3)cc3c(=O)n4cccc(C)c4nc32)cc1OC`: the Potency was 13.3 µM (active).
As to `COc1ccc2nc(C[C@@H]3C[C@@H](C(C)C)[C@H](CNCc4ccccc4OC)C=C3C)[nH]c2c1`, the Potency was 9.44 µM (active).
Same read-out and setting: the same measure for `COc1ccc(C(O)(CCC(C)C)C(CN2CCOCC2)c2ccccc2)cc1` (stereo unspecified): 5.31 µM (active).
`Cc1ccc(C)c(C(=O)Nc2ccncc2)c1`: the “activity change, negative = inhibition” value was 7.54%.
With `Cc1nc2ccc(C(=O)NCc3cc4n(n3)CCN(C(=O)N(C)C)C4)cc2o1`, the “activity change, negative = inhibition” value was 52.8%.
Still for that read-out and setting: with `CNC(=O)c1cc(-c2ccc([S+](C)(=O)[O-])cc2)cc2c1OCCN2Cc1cccnc1` the figure was -24.3% [at 43.1 µM]; with `COc1ccccc1C(=O)N1CC(CNC(=O)C2CC2)C2(C1)CN(c1ccccc1)C2` (stereo unspecified), 8.56% [at 43.1 µM].
